An excerpt weighted towards active compounds, which were near 8% of everything screened.
MCF10A rerep: A quantitative high throughput screen for small molecules that induce DNA re-replication in MCF 10a normal breast cells | MCF 10A DNA re-replication, Hoechst nuclear intensity, 48 h | Potency, µM (titrated, usually from 46.1 µM), for inactives: top-dose activity, positive = re-replication, actives largely listed as activators | actives 2.9% (n = 350,000); note: % of control where 0% means no effect; nearly all actives have a fitted effect of over 50% in size
KB-V1 MDR tox: qHTS assay for MDR1-selective chemotherapeutics: Primary screen using the drug-selected MDR subline cells KB-V1 | KB-V1 MDR cells viability, CellTiter-Glo, 72 h | Potency, µM (titrated, usually from 46.1 µM), usual class: cytotoxic | actives 3.4% (n = 400,000) | AID 1347076, 2019; note: % is set by controls: 0 for no effect and ±100 for the full control effect; nearly all actives have a fitted effect of over 60% in size
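Drug-selected KB-V1 cells, grown in DMEM lacking phenol red with 10% FBS, receive compound titrations; after three days at 37 degrees C, surviving cell ATP is quantified by CellTiter-Glo luminescence and responses normalized and curve-fitted.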
KB-3-1 cytotox: qHTS assay for MDR1-selective chemotherapeutics: Primary screen using the parental adenocarcinoma cell KB-3-1; Potency, µM (top dose mostly 46.1 µM), hits mostly cytotoxic; actives 1.4% (n = 400,000); KB-3-1 viability, CellTiter-Glo ATP luminescence, 72 h; AID 1347075, 2019; note: % is set by controls: 0 for no effect and ±100 for the full control effect; nearly all actives have a fitted effect of over 60% in size
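Using CellTiter-Glo luminescence, growth of non-resistant KB-3-1 adenocarcinoma cells is assessed 72 h after pin-tool compound addition at 37 °C. Normalized responses across the concentration series yield fitted curves.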
HT1080NT lethal: qHTS for induction of synthetic lethality in tumor cells producing 2HG: qHTS for the HT-1080-NT fibrosarcoma cell line; HT-1080-NT fibrosarcoma viability, CellTiter-Glo ATP luminescence, 48 h; Potency, µM (doses to about 46.1 µM), for inactives: at the highest dose activity, negative = less viability, actives largely listed as cytotoxic; actives 1.6% (n = 360,000); AID 686970, 2013;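 note: NT is the 2HG producing partner of a matched IDH1 knockdown line; 0% = DMSO-treated cells and -100% = media-only wells without cells; nearly all actives have a fitted effect of over 55% in size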
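Viability by CellTiter-Glo luminescence after 48 h compound exposure at 37C of HT-1080-NT cells (750/well, RPMI, 5% FBS). % activity scaled between DMSO wells and medium-only wells, then curve-fitted and categorized by curve class.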
SW480 rereplic: A quantitative high throughput screen for small molecules that induce DNA re-replication in SW480 colon adenocarcinoma cells; SW480 DNA re-replication, Hoechst DNA content imaging, 48 h; Potency, µM (series often up to 46.1 µM), inactives show at the top dose re-replication activation, usual class: activators; actives 1.8% (n = 340,000); AID 624297, 2012; note: % of control where 0% means no effect; nearly all actives have a fitted effect of over 55% in size
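SW480 cells exposed to compounds for 48 hr at 37 C, 5% CO2, then Hoechst-stained 40 min. Nuclear DNA content imaged by fluorescence scanning (405 nm excitation, 500-530 nm emission); re-replication scored as increased high-intensity nuclei.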
HT1080 IDH1KD tx: qHTS for induction of synthetic lethality in tumor cells producing 2HG: qHTS for the HT-1080-IDH1KD cell line; HT-1080 IDH1 knockdown viability, ATP luminescence, 48 h; Potency, µM (highest dose often 46.1 µM), for the others: top-dose activity, negative = toxicity, usual class: cytotoxic; actives 2% (n = 360,000);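 note: 0% = DMSO wells and -100% = cell-free medium wells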
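% activity derives from luminescence (CellTiter-Glo), normalised to DMSO and no-cell wells. HT-1080-IDH1KD cells, 750/well, had 48 h compound exposure at 37 °C.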
The depositor's hits bear a star; [ ] = dose if it differs, or a comment. Calls come from the whole dose curve; as a rule, active = well fitted curve in the direction sought with a large enough effect; inconclusive = small, poorly fitted or top-dose-only effect, or another doubt; inactive = no such curve, though single readings can be large; an effect the other way counts as inactive or inconclusive. Potency is the fitted concentration of half-maximal effect.

How did CCCOc1cccc(C(=O)Nc2ccc(-c3nc4ccccc4o3)cc2)c1 do in these assays?
KB-V1 MDR tox: inactive; KB-3-1 cytotox: inactive

Results for O=C(CCl)c1cc2c3c(c1)CC(=O)N3CCC2 ?
MCF10A rerep: inconclusive; KB-V1 MDR tox: inactive; KB-3-1 cytotox: inactive; HT1080NT lethal: -14%; SW480 rereplic: 16µM*; HT1080 IDH1KD tx: inconclusive

What do the screens show for `CC1CN(C(=O)c2ccccc2Oc2ccccc2)CC(C)O1` (stereo not given)?
MCF10A rerep: 16%; KB-V1 MDR tox: inactive; KB-3-1 cytotox: 21µM*; HT1080NT lethal: -4%; SW480 rereplic: 9%; HT1080 IDH1KD tx: 1%

What do the screens show for `Cc1ccc2nc(-c3ccncc3)c(Nc3ccc(C(C)C)cc3)n2c1`?
KB-V1 MDR tox: inactive; KB-3-1 cytotox: inactive

Results for COc1cccc(N2C(=O)Nc3ccc(Br)cc3C2(O)C(=O)NCCCOC(C)C)c1 (stereo not given) ?
MCF10A rerep: -2%; KB-V1 MDR tox: inactive; KB-3-1 cytotox: inactive; HT1080NT lethal: 17%; SW480 rereplic: -2%; HT1080 IDH1KD tx: 19%

Results for COc1ccccc1NS(=O)(=O)c1cccc(NC(=O)Nc2ccc(Cl)cc2)c1 ?
MCF10A rerep: inconclusive; KB-V1 MDR tox: inconclusive; KB-3-1 cytotox: inconclusive; HT1080NT lethal: inconclusive; SW480 rereplic: inconclusive; HT1080 IDH1KD tx: 18µM*

Results for CN(Cc1ccccc1)C(=O)c1ccc(S(=O)(=O)N(C)c2ccccc2)cc1 ?
MCF10A rerep: 13%; KB-V1 MDR tox: inactive; KB-3-1 cytotox: inactive; HT1080NT lethal: -1%; SW480 rereplic: -2%; HT1080 IDH1KD tx: -2%

Results for COc1ccc(C(=O)c2ccc3oc(-c4ccc(OC)cc4)c(-c4ccc(O)cc4)c3c2)cc1 ?
MCF10A rerep: 18%; KB-V1 MDR tox: inconclusive; KB-3-1 cytotox: 18µM*; HT1080NT lethal: 9%; SW480 rereplic: 6%; HT1080 IDH1KD tx: 5%

How did CCOc1cc(CNC(=O)C(NS(=O)(=O)c2cccs2)C(C)C)cc(OCC)c1OCC (stereo not given) do in these assays?
KB-V1 MDR tox: inactive; KB-3-1 cytotox: inactive

How did O=C(Nc1ccc(Cl)cn1)c1cccc(S(=O)(=O)N2CCOCC2)c1 do in these assays?
MCF10A rerep: -2%; KB-V1 MDR tox: 21µM*; KB-3-1 cytotox: inactive; HT1080NT lethal: 0%; SW480 rereplic: -1%; HT1080 IDH1KD tx: -3%

What do the screens show for `Cc1ccc(C)c(N2CCN(C(=O)c3ccc(-c4nc(COc5ccccc5)c(C)o4)cc3)CC2)c1`?
KB-V1 MDR tox: inactive; KB-3-1 cytotox: inactive

How did O=C(OCc1cn([C@H]2C[C@H](c3ccc(Cl)cc3)N(C(=O)c3cccs3)C[C@@H]2O)nn1)c1ccccc1 do in these assays?
KB-V1 MDR tox: inactive; KB-3-1 cytotox: inactive; HT1080NT lethal: 14%; HT1080 IDH1KD tx: 14%

What do the screens show for `COc1ccc(C2CC(c3ccccc3)=NN2S(=O)(=O)c2ccccc2)cc1` (stereo not given)?
MCF10A rerep: 20%; KB-V1 MDR tox: inactive; KB-3-1 cytotox: inactive; HT1080NT lethal: -4%; SW480 rereplic: inconclusive; HT1080 IDH1KD tx: -7%

What do the screens show for `COc1ccc(C2c3cc4c(cc3OC(NNC(N)=O)C2C)OCO4)cc1` (stereo not given)?
MCF10A rerep: inconclusive; KB-V1 MDR tox: 9.2µM*; KB-3-1 cytotox: 6.5µM*; HT1080NT lethal: inconclusive; SW480 rereplic: inconclusive; HT1080 IDH1KD tx: 16µM*

Results for CC(C)(C)NCCOCCOc1ccccc1-c1ccccc1 ?
MCF10A rerep: 2%; KB-V1 MDR tox: 23µM*; KB-3-1 cytotox: inactive; HT1080NT lethal: 0%; SW480 rereplic: -5%; HT1080 IDH1KD tx: -2%

How did CC1(C)CC(=O)C2=C(C1)NC1=C(C(=O)c3ccccc31)C2c1ccccc1 (stereo not given) do in these assays?
MCF10A rerep: 16%; KB-V1 MDR tox: 16µM*; KB-3-1 cytotox: inconclusive; HT1080NT lethal: -5%; SW480 rereplic: 0%; HT1080 IDH1KD tx: -18%

What do the screens show for `CCCc1nc2cc(C)c(Br)c(C)n2c1CC1CCCCC1`?
KB-V1 MDR tox: inactive; KB-3-1 cytotox: 16µM*; HT1080NT lethal: inconclusive; HT1080 IDH1KD tx: inconclusive

Results for c1ccc(Cc2c(C3CCCCC3)nc3c4ccccc4ccn23)cc1 ?
KB-V1 MDR tox: inactive; KB-3-1 cytotox: inconclusive; HT1080NT lethal: -3%; HT1080 IDH1KD tx: 4%

How did CCOC(=O)c1c(C)[nH]c(C)c1S(=O)(=O)N(C)CC(=O)N1CCN(c2cccc(C)c2C)CC1 do in these assays?
KB-V1 MDR tox: inactive; KB-3-1 cytotox: inactive

How did COCCn1c(SCC(=O)c2[nH]c(C)c(C(C)=O)c2C)nc2ccccc21 do in these assays?
MCF10A rerep: -17%; KB-V1 MDR tox: 16µM*; KB-3-1 cytotox: inactive; HT1080NT lethal: 6%; SW480 rereplic: -10%; HT1080 IDH1KD tx: 8%

Results for Cc1cc2cc(CN(CC3CCCO3)C(=S)Nc3ccccc3)c(=O)[nH]c2cc1C (stereo not given) ?
MCF10A rerep: 10µM*; KB-V1 MDR tox: inactive; KB-3-1 cytotox: 7.3µM*; HT1080NT lethal: 12µM*; SW480 rereplic: inconclusive; HT1080 IDH1KD tx: inconclusive

Results for COCCNc1nnc(Cc2ccc(Cl)cc2)c(=O)[nH]1 ?
MCF10A rerep: 4%; KB-V1 MDR tox: inactive; KB-3-1 cytotox: inactive; HT1080NT lethal: -5%; SW480 rereplic: 4%; HT1080 IDH1KD tx: 0%

Results for COc1ccc(CN2C(=O)c3ccccc3C2C(=O)NC2CCCC2)c(OC)c1 (stereo not given) ?
MCF10A rerep: 3%; KB-V1 MDR tox: 3.7µM*; KB-3-1 cytotox: inactive; HT1080NT lethal: 9%; SW480 rereplic: 0%; HT1080 IDH1KD tx: -3%

Results for CCOC(=O)c1cnc(-n2nc(C)cc2C)nc1NNc1ncc(-c2ccccc2)cn1 ?
MCF10A rerep: 11%; KB-V1 MDR tox: inconclusive; KB-3-1 cytotox: inconclusive; HT1080NT lethal: inconclusive; SW480 rereplic: 18%; HT1080 IDH1KD tx: inconclusive

Screening results as filed in PubChem.
